# Assay outcomes from PubChem BioAssay.
# NS3h inh CB = HCV NS3 helicase inhibitors, primary screen, biochemical, fluorescence polarization, ChemBridge library; Hepatitis C virus NS3 helicase; NS3h Cy5-dT15 DNA binding; inhibition, % at 100 µM; 1.6% of 16,000 active; AID 687043, 2013;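 active = inhibition above the average over every tested compound plus 3 SD, cut at about 40% in these data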
# Cy5 interf NS3h = Cy5 fluorescence quenchers or enhancers, artefact control for HCV NS3 helicase inhibitor project, biochemical, ChemBridge library, Cy5 readout. Cy5-dT15 DNA with NS3h, fluorescence interference; actives lie on both sides; signal over control mean, under 1 quenches. fluorescence interference ratio at 100 µM. 6% of 16,000 active;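 active = compound fluorescence over control fluorescence at most 0.8, a quencher, or at least a set upper limit, an enhancer; inactive = ratio between 0.8 and the set upper limit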
# Numbers without * were called inactive. The list is not random: actives were taken first. Their share in the collection is about 7.6%.
SMILES,NS3h inh CB,Cy5 interf NS3h
O=C(CSCc1cccc(Br)c1)N=Nc1c(O)[nH]c2ccccc12,16,0.8*
O=C(CCC(=O)OCC(F)(F)C(F)F)Nc1ccc(Cl)cc1Cl,8,0.78*
CN1CCN(C(=O)CCN2C(=O)/C(=C/c3cccs3)SC2=S)CC1,0,0.58*
CCc1ccc(/C=C2\C(=O)NN(c3ccccc3)C2=O)cc1,22,1
O=C(N/N=C\c1ccc(Cl)cc1)c1ccc(O)cc1,0,0.93
CCOc1ccc(S(=O)(=O)N2CCOCC2)cc1,1,1.1
O=C(Nc1ccc(/C=C/c2ccccc2)cc1)c1ccc(F)cc1,3,1
Cc1ccc2oc(C(Cl)(Cl)Cl)cc(=O)c2c1,-2,0.6*
O=C(c1nn2c(c1Br)NC(c1cccs1)CC2C(F)(F)F)N1CCCc2ccccc21 (stereo not given),14,0.7*
COc1ccc(C2CC(=O)C3=C(C2)Nc2ccccc2NC3c2c(Cl)cccc2Cl)cc1 (stereo not given),5,1
O=C1CC(c2ccccc2)CC2=C1C(c1cccc([N+](=O)[O-])c1)Nc1ccc(C(=O)c3ccccc3)cc1N2 (stereo not given),14,0.69*
COc1c(Cl)cc(C(=O)Nc2c(C)cccc2C)cc1Cl,10,0.97
O=C(c1cc(N2CCOCC2)c(F)cc1[N+](=O)[O-])N1CCOCC1,15,0.68*
CC(=O)C(C(=Nc1ccccc1)Nc1ccccc1)=C(O)c1ccccc1,0,0.87
CCOc1ccc(C(=O)Nc2ccc3oc(-c4ccccc4F)nc3c2)cc1Cl,-27,1
CCOc1c(/C=C2\C(=O)NN(c3ccccc3)C2=O)cccc1OC,10,1
COc1ccccc1N1CCN(/N=C\c2ccccc2C)CC1,4,1
O=C(Nc1ccc(F)cc1F)c1nn2c(c1Cl)NC(c1cccs1)CC2C(F)(F)F (stereo not given),12,0.74*
O=C(CCN1C(=O)/C(=C/c2cccs2)SC1=S)Nc1ccc(F)cc1,3,1
CN1C(=O)C(=Cc2ccc(-c3ccccc3C(=O)O)o2)C(=O)N(C)C1=O,39,1.1
O=C(COc1ccccc1[N+](=O)[O-])Nc1ccc2oc(-c3cccc(Cl)c3)nc2c1,-19,1.1
C=CCONC(CCC)=C1C(=O)CC(C)(C)CC1=NC,14,0.89
Cc1ccc(-c2cc3nc(C)c(Cl)c(=O)n3[nH]2)cc1,14,0.77*
CCOC(=O)C1=C(C)N=c2s/c(=C\c3ccc([N+](=O)[O-])o3)c(=O)n2C1c1ccc(C)cc1 (stereo not given),13,0.75*
N/C(=N/OC(=O)c1ccc(Cl)cc1Cl)c1ccc(Br)cc1,10,1
SMILES,NS3h inh CB,Cy5 interf NS3h
COc1ccccc1N1C(=O)C(=Cc2cccn2C)C(=O)NC1=S,44*,0.68*
CSc1ccccc1NC(=O)c1ccc([N+](=O)[O-])cc1,7,1.1
COc1ccccc1CC(=O)N1CCc2ccccc21,8,1.1
COc1ccc(CN2CCN(Cc3ccccc3OC)CC2)c(OC)c1,-8,1.1
COc1cc(C(=O)NCc2ccc(C)cc2)c([N+](=O)[O-])cc1OC,16,0.69*
CCCCOc1ccccc1NC1=NS(=O)(=O)c2ccccc21,-1,1.1
Cc1ccc(Nc2nnc(-c3ccc(C(=O)NCCO)cc3)c3ccccc23)c(C)c1,1,0.99
O=C(c1cc(F)c(F)cc1Cl)N1CCN(c2ccc([N+](=O)[O-])c3ncccc23)CC1,12,1
COc1ccc(N(CC(=O)Nc2ccccc2Br)S(C)(=O)=O)cc1,18,1.3*
COCCNC(=O)CN(c1ccc(OC)cc1OC)S(=O)(=O)c1ccc(C)cc1,3,1
Cc1ccc(NC(=S)N/N=C2/CC(=O)CC(C)(C)C2)cc1,3,0.93
COCCCNC(=O)c1ccc(CN(c2ccccc2)S(C)(=O)=O)cc1,8,0.79*
COc1cc([N+](=O)[O-])cc2c1N=C(c1ccc(Br)cc1)NO2,2,0.97
COc1ccc(CN2CCN(Cc3cc(OC)c(OC)cc3OC)CC2)cc1,4,0.96
CCOc1ccc(C(=O)Nc2cccc([N+](=O)[O-])c2)cc1Cl,2,0.57*
O=C1NN(c2ccccc2)C(=O)/C1=C/c1ccccc1OCc1ccccc1F,22,0.99
COc1cccc(/C=N\N2CCN(Cc3cccc4ccccc34)CC2)c1,20,1
COc1ccc(/C=C2/Sc3ccccc3C2=O)cc1,14,0.95
CCC(C)c1ccc(OCCOc2ccc(C=C3C(=O)NC(=S)NC3=O)cc2OC)cc1 (stereo not given),5,0.85
CCOc1ccc(/C=N\N=C2\C(=O)Nc3ccccc32)cc1,-10,0.96
O=C1c2ccccc2NC(c2ccc3c(c2)OCO3)N1Cc1ccccc1 (stereo not given),6,0.9
N/C(=N/OC(=O)c1ccc(Br)cc1)c1ccc([N+](=O)[O-])cc1,2,0.96
O=C1NC(c2ccccc2)=C(c2ccc3ccccc3n2)C(c2cccc([N+](=O)[O-])c2)N1 (stereo not given),9,1
CC(=O)N1CCN=C1Nc1c(Cl)cccc1Cl,12,0.6*
CC(=O)Nc1ccc(Oc2ccccc2)cc1,10,0.83
SMILES,NS3h inh CB,Cy5 interf NS3h
CC(C)COc1ccc2c(c1)c1c3c(nccn32)CCC1,-3,0.76*
COc1cccc(N2C(=O)C(=O)C(=C(O)c3ccccc3)C2c2ccc(O)c(OC)c2)c1 (stereo not given),-13,1
O=S(=O)(NC1C2CC3CC(C2)CC1C3)c1ccc2ccccc2c1 (stereo not given),15,1
CCOC(=O)c1c(-c2cccs2)csc1NC(=O)c1ccc(F)cc1,-1,1
CCOc1ccccc1NC(=O)CN(c1ccc(C)cc1)S(=O)(=O)c1ccc(OC)c(OC)c1,15,0.97
CC(Oc1ccc(Br)cc1)C(=O)N/N=C\c1ccccc1O (stereo not given),4,1
COc1ccc(S(=O)(=O)N(CC(=O)Nc2cccc3ccccc23)c2ccc(C)cc2)cc1OC,28,0.68*
CCN(CC)c1ccc(NC(=O)CCN2C(=O)c3ccccc3C2=O)cc1,2,0.6*
CC1CN(Cc2c(O)ccc3c(-c4ccccc4)cc(=O)oc23)CC(C)O1 (stereo not given),7,1.1
CC(=O)Nc1ccc(S(=O)(=O)NNC(=O)c2ccccc2Cl)cc1,15,0.75*
Cc1ccc2nc3nc(C)cc(C)c3c(N)c2c1,-5,0.71*
O=C(COc1ccccc1[N+](=O)[O-])Nc1ccc2oc(-c3cc(Br)ccc3Cl)nc2c1,-18,1.2*
CCCCOC(=O)c1ccc(NC(C)=O)cc1,11,0.68*
CC1CC(Nc2ccccc2)c2ccccc2N1C(=O)c1ccc(Cl)cc1Cl (stereo not given),12,0.62*
COc1ccc(C(=O)N2CCN(S(C)(=O)=O)CC2)cc1,-2,1.1
COc1cccc(Nc2nc(-c3ccc(S(=O)(=O)N4CCOCC4)cc3)cs2)c1,7,0.99
COc1ccc(C(=O)Nc2ccc(C(C)C)cc2)cc1[N+](=O)[O-],7,0.98
Cc1oc2ccc(OCC(=O)OCc3ccccc3)cc2c1C(=O)OC(C)C,10,0.89
O=c1[nH]c(=O)n(Cc2ccccc2)c(O)c1C=C1C=CC=N1,11,0.77*
COc1ccc(NC(=O)COc2cccc3ccccc23)cc1,16,0.77*
